Measured values: PubChem BioAssay (NCATS)
Inconclusive results are not listed. Entries that show only a call come without a potency. Unmarked numbers belong to inactive results. Activity calls are given as the source filed them. Calls come from the whole dose curve; as a rule, active = well fitted cell-killing curve with a large enough effect; inconclusive = small, poorly fitted or top-dose-only effect, or effect the other way; inactive = flat fitted curve, though single readings scatter.

System: Tov-21-G
Test: Primary qHTS to identify gynecologic anti-cancer compounds using libraries of approved drugs and bioactive compounds (AID 1345084); note: nearly all actives have a fitted effect of over 55% in size
Details: Gynecologic cancer cell panel viability, ATPlite luminescence, 48 h; series mostly up to 57.5 µM
Procedure, shortened: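 Cells, 1,000 per well, plated 16 h, then exposed 48 h at 37 C to compounds. Viability by ATPlite luminescence after 15 min at room temperature.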

Row | SMILES | Potency | activity change, negative = cytotoxicity
1 | O=C(/C=C/c1ccc(O)cc1)O[C@H]1[C@@H]2C=CO[C@@H](O[C@@H]3O[C@H](CO)[C@@H](O)[C@H](O)[C@H]3O)[C@@H]2[C@@]2(CO)O[C@@H]12 | inactive | 
2 | COCCN(C)Cc1ccc2nc3sc(C(=O)N(C)C4CCCCC4)cn3c2c1 | inactive | 
3 | CC12CCC3c4ccc(O)cc4CCC3C1CCC2OC1OC(C(=O)O)C(O)C(O)C1O (stereo not given) | inactive | 
4 | COc1cc(CCc2ccccc2)c(C(=O)O)c2c1CC(C(C)(C)O)O2 (stereo not given) | inactive | 
5 | OCc1ccccc1O[C@@H]1O[C@H](CO)[C@@H](O)[C@H](O)[C@H]1O | inactive | 
6 | CC/C=C\C[C@H]1C(=O)C=C[C@@H]1CCCCCCCC(=O)O | inactive | 
7 | CC(NC(=O)CC(=O)O)c1nc2ccccc2c(=O)[nH]1 (stereo not given) | inactive | 
8 | C[C@@H]1CC[C@]2(C(=O)O)CC[C@]3(C(=O)O)C(=CCC4[C@@]5(C)CC[C@H](O[C@@H]6O[C@@H](C)[C@H](O[C@@H]7O[C@H](CO)[C@@H](O)[C@H](O)[C@H]7O)[C@@H](O)[C@H]6O)C(C)(C)C5CC[C@]43C)C2[C@H]1C (stereo not given in full) | inactive | 
9 | COc1ccc(C)c2sc(NC(=O)c3ccncc3)nc12 | inactive | 
10 | NCCOCCOCCNC(=O)Cc1ccc(Nc2nc(NCc3ccc(F)cc3)nc(NCC3CCCCC3)n2)cc1 | inactive | 
11 | Nc1nonc1C(=Nc1ccc(F)c(Cl)c1)NO | inactive | 
12 | CNC(=O)c1ccc2cc([C@@]3(O)CCn4cncc43)ccc2c1 | inactive | 
13 | O=C1NCc2nc3ccccc3c(=O)n2C1Cc1c[nH]c2ccccc12 (stereo not given) | inactive | 
14 | CCCCCCc1cccc(NC(=O)[C@H](N)CCP(=O)(O)O)c1 |  | -2.84% [at 11.6 µM]
15 | CC1CCC2C(C)(C)CC(C)(CO)C2(O)C1C(=O)O (stereo not given) | inactive | 
16 | CC(C)(C)NCC(O)COc1cccc2c1CCCC2=O (stereo not given) | inactive | 
17 | COC(=O)C1=CO[C@@H](O[C@@H]2O[C@H](CO[C@@H]3O[C@H](COC(=O)/C=C/c4ccc(O)cc4)[C@@H](O)[C@H](O)[C@H]3O)[C@@H](O)[C@H](O)[C@H]2O)[C@@H]2C(CO)=CC[C@H]12 | inactive | 
18 | C=CC(C)(O)CC/C=C(\C)C(=O)OCC1OC(OC2CCC3(C)C(CCC4(C)C3CC=C3C5CC(C)(C)C(O)CC5(C(=O)O)CCC34C)C2(C)C)C(O)C(OC2OC(CO)C(O)C(OC3OC(CO)C(O)C(OC4OC(COC5OC(CO)C(O)C(O)C5O)C(O)C(O)C4O)C3O)C2O)C1O (stereo not given) |  | 2.74% [at 6.55 µM]
19 | COC1C=C([C@@H]2CC=C3[C@@]4(C)C(CC[C@]32C)[C@@]2(C)C=CC(=O)C(C)(C)C2C[C@H]4OC(C)=O)C(=O)O1 (stereo not given in full) | inactive | 
20 | Cc1c(N2C(=O)c3ccc(C(=O)O)cc3C2=O)c(=O)n(-c2ccccc2)n1C | inactive | 

Row | SMILES | Potency | activity change, negative = cytotoxicity
21 | CC[C@H]1OC(=O)[C@H](C)[C@@H](OC2C[C@@](C)(OC)[C@@H](O)[C@H](C)O2)[C@H](C)[C@@H](OC2O[C@H](C)C[C@H](NC)[C@H]2O)[C@](C)(O)C[C@@H](C)CN(C)[C@H](C)[C@@H](O)[C@]1(C)O (stereo not given in full) | inactive | 
22 | C=C1C2(CCC(=O)OC2(C)C)CC(OC(=O)/C(C)=C/C)C2(C)C13OC14C(=O)OC(C)(C(=O)C12C(=O)OC4C)C3OC(C)=O (stereo not given) | inactive | 
23 | C=C1C(=O)OC2/C=C(\C)CC/C=C(\C(=O)O)CC/C=C(\C)CCC12 (stereo not given) | inactive | 
24 | CC(C)c1nc(N(C)S(C)(=O)=O)nc(-c2ccc(F)cc2)c1/C=C/[C@@H](O)C[C@@H](O)CC(=O)O | inactive | 
25 | C=C1C[C@]23C[C@H]1CC[C@H]2[C@@]12C=C[C@H](O)[C@@](C)(C(=O)O1)[C@H]2[C@@H]3C(=O)O | inactive | 
26 | COC1C2=C(COC2=O)C2(C)CCCC(C)(CO)C2C1OC(=O)c1ccccc1 (stereo not given) | inactive | 
27 | CC1CCCC2OC2C(=O)c2c(O)cc(O)cc2CC(=O)O1 (stereo not given) | inactive | 
28 | C[C@@H]1C(=O)O[C@H]2CC34[C@H]5C[C@@H](C(C)(C)C)C36[C@@H](OC(=O)[C@@H]6O)O[C@@]4(C(=O)O5)[C@]21O (stereo not given in full) | inactive | 
29 | CC(C)C(C#N)O[C@@H]1O[C@H](CO[C@@H]2OC[C@](O)(CO)[C@H]2O)[C@@H](O)[C@H](O)[C@H]1O (stereo not given in full) | inactive | 
30 | CC[C@H]1OC(=O)[C@H](C)[C@@H](O[C@H]2C[C@@](C)(OC)[C@@H](O)[C@H](C)O2)[C@H](C)[C@@H](O[C@@H]2O[C@H](C)C[C@H](N(C)C)[C@H]2O)[C@@](C)(O)C[C@@H](C)[C@@H]2N[C@@H](COCCOC)OC([C@H]2C)[C@]1(C)O | inactive | 
31 | CCc1cc2c(=O)c(-c3nc4ccccc4s3)coc2c(CN2CCCCC2)c1O | inactive | 
32 | C=C1C(=O)OC2CC(C)=C(C(C)CCCO[C@@H]3O[C@H](CO)[C@@H](O)[C@H](O)[C@H]3O)C(O)C12 (stereo not given in full) | inactive | 
33 | CCC(C)/C=C(C)/C=C/C1=CC2=C(Cl)C(=O)C(C)(OC(C)=O)C(=O)C2=CN1CCCC(=O)O (stereo not given) | inactive | 
34 | CC(=O)OC[C@@]12[C@H](O)C[C@]3(C)C(=CCC4[C@@]5(C)CC[C@H](O[C@@H]6O[C@H](C(=O)O)[C@@H](O[C@@H]7O[C@H](CO)[C@@H](O)[C@H](O)[C@H]7O)[C@H](O)[C@H]6O[C@@H]6O[C@H](CO)[C@@H](O)[C@H](O)[C@H]6O)[C@](C)(CO)C5CC[C@]43C)[C@@H]1CC(C)(C)[C@@H](OC(C)=O)[C@@H]2O (stereo not given in full) |  | 2.04% [at 11.6 µM]
35 | COc1ccc([C@@H]2N[C@H](C(=O)O)Cc3c2[nH]c2ccccc32)cc1CN1CCN(c2ccccc2F)CC1 | inactive | 
36 | CC1=CC(=O)CC(C)(C)C1(O)CCC(C)O (stereo not given) | inactive | 
37 | COc1ccccc1[C@@H]1C2=C(CC(C)(C)CC2=O)Nc2n[nH]c(C(F)(F)F)c21 | inactive | 
38 | CC(C)(OC1OC(CO)C(O)C(O)C1O)C1CCC(O)(CO)C2CC(O)C(C)(O)C2C1 (stereo not given) | inactive | 
39 | CN1C(=O)c2ccccc2-n2c(nc3ccccc3c2=O)/C1=C/c1ccccc1 | inactive | 
40 | CC(=O)OCC(=O)O[C@@H]1[C@H]2[C@@H](OC(=O)c3ccccc3)[C@@H](C)C[C@]2(O)[C@H](OC(C)=O)C2(C)[C@H]3CC(C)(C)C(=O)[C@@H]3CC1(OC(C)=O)[C@@H]2OC(C)=O (stereo not given in full) | inactive | 
